The nature of assay [1]: qHTS for Inhibitors of Plasmodium falciparum (DD2) proliferation (AID 504314). Also: potency is read from the fitted curve at half-maximal effect. Summed up:
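Fluorescence read-out (ex 485/em 535 nm) of SYBR Green-stained parasite DNA quantifies intraerythrocytic growth. Cultures at 0.3% parasitemia and 2.5% hematocrit were treated for 72 h; data normalized to DMSO and 0.29 uM artemisinin wells.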
(In general: In qHTS, concentration-response curves come from the screen itself.)

A short description of assay [2]: qHTS for Inhibitors of Plasmodium falciparum (GB4) proliferation (AID 504315). Also: nearly all actives have a fitted effect of over 50% in size. Also: potency is read from the fitted curve at half-maximal effect. The essentials: (§1)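 Erythrocytes infected with P. falciparum line (0.3% parasitemia, 2.5% hematocrit final) incubated with compounds 72 h at 37 °C, 5% CO2; SYBR Green lysis buffer added, fluorescence read next day. Normalized to 0.29 uM artemisinin and DMSO.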
Assay [3] is described as follows: qHTS for Inhibitors of Plasmodium falciparum (7G8) proliferation (AID 504316). Also: series mostly up to about 6.7 µM; nearly all actives have a fitted effect of over 65% in size. The essentials: as §1
Assay [4] can be described thus: qHTS for Inhibitors of Plasmodium falciparum (HB3) proliferation (AID 504318). Also: nearly all actives have a fitted effect of over 60% in size. The essentials: as §1
Assay [5] can be described thus: qHTS for Inhibitors of Plasmodium falciparum (CP250) proliferation (AID 504320). Summed up: as §1

Each structure is given as a SMILES string. Inconclusive results are not listed. Active and inactive are the calls of the source. Calls follow the shape of the dose curve; as a rule, active = well fitted curve in the direction sought with a large enough effect; inconclusive = small, poorly fitted or top-dose-only effect, or another doubt; inactive = no such curve, though single readings can be large; an effect the other way counts as inactive or inconclusive.

Turning to `CCOC(=O)CN1C(=O)N[C@@H](c2ccccc2)[C@@H](C(=O)OC)[C@H]1C`, the Potency entry in assay [1], in assay [2], in assay [3], in assay [4] and in assay [5] was “inactive” each time.
Take `COC(=O)C1=C(C(=O)OC)[C@@H]2Nc3ccccc3[C@@]23C[C@@H](C(=O)OC)N(S(=O)(=O)c2ccc(C(F)(F)F)cc2)C3=N1`: in assay [1], the Potency entry was “inactive”.
Regarding `COC/C=C/C1=CC2=CC(=O)C(C)(OC(=O)c3cnc4ccccc4n3)C(=O)C2=CN1C1CCCC1` (centres undefined), the Potency result in assay [1], in assay [2], in assay [3] and in assay [4] was “inactive” each time.
With `COC(=O)N[C@@H](c1ccccc1)[C@]1(C(=O)OC)CCCC1=O`, the Potency result in assay [1], in assay [2], in assay [3], in assay [4] and in assay [5] was “inactive” each time.
Take `CCCCC1=CC2=CC(=O)C(C)(OC(=O)CC)C(=O)C2=CN1CC(C)C` (centres undefined): the Potency result in assay [1], in assay [2], in assay [3], in assay [4] and in assay [5] was “inactive” throughout.
As for `COC(=O)[C@]1(C)C=C[C@@H](C)[C@H](c2ccccc2Br)N1C(=O)C(F)(F)F`, the Potency entry in assay [1], in assay [2], in assay [3], in assay [4] and in assay [5] was “inactive” throughout.
Regarding `COc1cc2c(cc1OC)[C@@H]1O[C@](CCCCN3C(=O)c4ccccc4C3=O)(C2)Oc2cc(C)n(-c3ccccc3)c(=O)c21`, the Potency is 1.69 µM (active) in assay [1] and 1.35 µM (active) in assay [2].
As for `COC(=O)CCCC1=CC2=C(c3ccccc3)C(=O)C(C)(OC(=O)C3CCCC3)C(=O)C2=CN1Cc1ccccc1` (centres undefined), the Potency entry in assay [1], in assay [2], in assay [3], in assay [4] and in assay [5] was “inactive” each time.
Regarding `C=CCN1C=C2C(=O)C(C)(OC(=O)CCC(=O)OC)C(=O)C(Br)=C2C=C1c1ccc(OC)cc1` (centres undefined), the Potency result in assay [1], in assay [2], in assay [3] and in assay [4] was “inactive” each time.
As for `CC#CCN1c2ccccc2[C@]23C[C@@H](C(=O)OC)N(S(=O)(=O)c4ccc(C#N)cc4)C2=NC(C(=O)OC)=C(C(=O)OC)[C@H]13`, the Potency entry in assay [1] is “inactive”.
With `CC[C@@H](C)CN1C(=O)N[C@@H](c2ccccc2)C(C(C)=O)=C1C`, the Potency result in assay [1], in assay [2], in assay [3] and in assay [4] was “inactive” throughout.
Take `COC(=O)C1=C(C(=O)OC)[C@@H]2N(C)c3ccc(OC)cc3[C@@]23C[C@@H](C(=O)OC)N(C(=O)CC(C)C)C3=N1`: the Potency result in assay [1] is “inactive”.
Take `COC(=O)CCCC1=CC2=CC(=O)C(C)(OC(=O)c3cccs3)C(=O)C2=CN1CC1CC1` (centres undefined): the Potency result in assay [1], in assay [2], in assay [3], in assay [4] and in assay [5] was “inactive” each time.
Turning to `CC1(OC(=O)CCc2ccccc2)C(=O)C=C2C=C(c3ccc(C#N)cc3)N(CCc3c[nH]c4ccccc34)C=C2C1=O` (centres undefined), the Potency entry in assay [1] and in assay [2] was “inactive” in each case.
Turning to `COC(=O)C1=C(C(=O)OC)[C@@H]2N(Cc3ccccc3)c3ccccc3[C@@]23CCC(=O)N(CC2CCCCC2)C3=N1`, the Potency entry in assay [1], in assay [2], in assay [3], in assay [4] and in assay [5] was “inactive” each time.
On to `CCCCS(=O)(=O)N1C2=NC(C(=O)OC)=C(C(=O)OC)[C@@H]3N(C)c4ccc(OC)cc4[C@]23C[C@H]1C(=O)OC`, for which the Potency result in assay [1] and in assay [2] was “inactive” in each case.
As to `COC(=O)CCC(=O)OC1(C)C(=O)C=C2C=C(C3CC3)N(C3CCCCC3)C=C2C1=O` (centres undefined), the Potency entry in assay [1], in assay [2], in assay [3], in assay [4] and in assay [5] was “inactive” throughout.
Regarding `COC(=O)CCC(=O)OC1(C)C(=O)C2=CN(Cc3ccco3)C(c3ccc(OC)cc3)=CC2=C(Br)C1=O` (centres undefined), the Potency result in assay [1] and in assay [2] was “inactive” in each case.
As to `CCCCC1=CC2=CC(=O)C(C)(OC(=O)CC)C(=O)C2=CN1C1CCCC1` (centres undefined), the Potency entry in assay [1], in assay [2], in assay [3] and in assay [4] was “inactive” each time.
Consider `COC(=O)C1=C(C(=O)OC)[C@@H]2N(Cc3ccccc3)c3ccccc3[C@@]23C[C@@H](C(=O)OC)N(C(=O)CC(C)C)C3=N1`, for which the Potency result in assay [1] was “inactive”.
Consider `CCCCC1=CC2=C(c3ccco3)C(=O)C(C)(OC(=O)c3ccc(OC)cc3)C(=O)C2=CN1CCOC` (centres undefined), for which the Potency result in assay [1], in assay [2], in assay [3], in assay [4] and in assay [5] was “inactive” each time.
For the molecule `COC(=O)CCCC1=CC2=CC(=O)C(C)(OC(=O)CCc3ccccc3)C(=O)C2=CO1` (centres undefined), the Potency result in assay [1], in assay [2], in assay [3], in assay [4] and in assay [5] was “inactive” in each case.
For the molecule `C=C(C)C(=O)c1ccc2c(c1)OCO2`, the Potency result in assay [1], in assay [2] and in assay [3] was “inactive” each time.
As to `C=CCN1C=C2C(=O)C(C)(OC(=O)c3cnc4ccccc4n3)C(=O)C=C2C=C1/C=C/COC` (centres undefined), the Potency result in assay [1], in assay [2], in assay [3], in assay [4] and in assay [5] was “inactive” throughout.
For the molecule `CCCCC1=CC2=C(c3ccco3)C(=O)C(C)(OC(=O)c3ccc(OC)cc3)C(=O)C2=CN1C1CCCC1` (centres undefined), the Potency result in assay [1], in assay [2], in assay [3], in assay [4] and in assay [5] was “inactive” in each case.
As to `CC(C)(C)OC(=O)NCCCC1=CC2=CC(=O)C(C)(OC(=O)c3cccs3)C(=O)C2=CO1` (centres undefined), the Potency result in assay [1], in assay [2], in assay [3], in assay [4] and in assay [5] was “inactive” throughout.
Regarding `CCOC(=O)[C@@]1([C@@H](NC(=O)OC)c2cccc(F)c2)CCCC1=O`, the Potency result in assay [1], in assay [2], in assay [3], in assay [4] and in assay [5] was “inactive” each time.
For `COC(=O)C1=C(C(=O)OC)[C@@H]2N(C)c3ccc(OC)cc3[C@@]23C[C@@H](C(=O)OC)N(C(C)=O)C3=N1`, the Potency result in assay [1], in assay [2] and in assay [3] was “inactive” each time.
With `C=CCN1c2ccccc2[C@]23C[C@@H](C(=O)OC)N(C(=O)COCc4ccccc4)C2=NC(C(=O)OC)=C(C(=O)OC)[C@H]13`, the Potency entry in assay [1], in assay [2], in assay [3], in assay [4] and in assay [5] was “inactive” each time.
With `CC#CCN1c2ccccc2[C@]23C[C@@H](C(=O)OC)N(C(=O)c4ccco4)C2=NC(C(=O)OC)=C(C(=O)OC)[C@H]13`, the Potency entry in assay [1], in assay [2], in assay [3], in assay [4] and in assay [5] was “inactive” each time.

The values above are taken from PubChem BioAssay (NCATS).
